# Assay outcomes as filed in PubChem.
# Pf Dd2 growth: qHTS Primary assay for Inhibitors of Plasmodium falciparum Dd2 growth in vitro; P. falciparum Dd2 growth, SYBR Green, 72 h; Potency, µM (highest dose often 28.9 µM), for the others: at the top dose activity, negative = inhibition, most hits filed as inhibitors; 120,000 tested, 4.3% active; AID 1347417, 2020; active means well fitted inhibition curve with a large enough effect;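 further: plate controls were DMSO vehicle for no effect and reference drug for full effect; nearly all actives have a fitted effect of over 65% in size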
#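 Infected erythrocytes (Dd2, 0.3% parasitemia, 2.5% hematocrit final) are added to compound in RPMI-1640/Albumax II medium, grown 72 h at 37C in low oxygen, then lysed with saponin/Triton-X containing SYBR Green and read by fluorescence.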
# Numbers without * were called inactive; i = inactive; [ ] = another dose, or the depositor's remark. The full list was thinned out, with hits kept by preference. Potency means the concentration at half of the fitted maximal effect.
SMILES,Pf Dd2 growth
O=C(NC1CCN(c2cc(-c3ccc(F)cc3)[nH]n2)C1)c1ccc(Br)cc1 (centres undefined),i
O=C1COCCN1C1CCN(Cc2ccsc2)CC1,15%[44.1 µM]
O=c1n(-c2ccc(Cl)cc2)nc2n1CCN(Cc1ccc(C(F)(F)F)cc1)C2,-19%
COc1ccc(CC(=O)NCc2cn[nH]c2-c2ccc(C)cc2)cc1,-11%
CCn1ncc(N2CCC(NC(=O)CCC3CCCC3)CC2)cc1=O,-8%
COc1cccc(C(=O)NCC2CCCN(Cc3ccccn3)C2)c1OC (centres undefined),-21%
COc1cc(O)ccc1-c1nc2ccc(Br)cn2c1Nc1ccccc1C,6.3µM*
O=C(NCc1cccnc1Oc1ccc(F)cc1F)c1cc(C2CC2)[nH]n1,-18%
CC(=O)N1CCCC(C(=O)N2CCC3(CC2)C(=O)N(C)c2ccccc23)C1 (centres undefined),-9%
Cc1ccccc1CN1C(=O)c2ccccc2Sc2ccc(C(=O)N3CCOCC3)cc21,31%
COc1ccccc1-c1ccnc(-c2nnc(C)n2CCN2CCOCC2)c1,i
C=CCNC(=O)c1ccc2cncn2c1,-11%[44.1 µM]
CCOc1ccccc1N1CC(c2nc3ccccc3n2CCCOc2ccccc2OC)CC1=O (centres undefined),i
CN1C(=O)COC[C@@H]1[C@H](O)c1ccc(NC(=O)c2cnccn2)cc1,-16%[44.1 µM]
CC(C)(C)c1ccc(-c2cc(C[C@H]3CNCC[C@H]3CC(=O)O)no2)cc1,-18%[44.1 µM]
Cn1nccc1C(=O)N1C[C@@H]2CCCN3CCC[C@@H]([C@H]23)[C@H]1CCCC(=O)NCc1ccccc1,-22%
O=C1CC(c2noc(-c3cc(F)ccc3Cl)n2)CN1c1ccc(F)cc1 (centres undefined),-7%
Cc1nc2ccccc2c(=O)n1-c1ccc(NC(=O)c2ccc([N+](=O)[O-])cc2)cc1,15%
O=C1c2c(nc(COc3cccc(Cl)c3)n2Cc2ccccc2)NCCN1CC1CC1,-30%[44.1 µM]
COc1ccc(F)c(F)c1CN1CCC2(CCNCC2)C1,-23%
Cc1nn(C)c(C)c1CCC(=O)N1C[C@@H](Oc2ccccc2)C[C@H]1C(=O)NC1CC1,15%
CCCC1(CO)CCCN(CC(=O)NC(C)(C)CC)C1 (centres undefined),-25%
CCC(=O)N1CCCN(S(C)(=O)=O)c2ccccc21,-4%
O=C(NC1CCCCC1)c1ccc2c(c1)N(Cc1ccc(F)cc1)C(=O)c1ccccc1S2(=O)=O,-9%
COc1cc(C)c2c(c1C)C[C@H]([C@H](C)C(=O)O)CC2,-13%[44.1 µM]
SMILES,Pf Dd2 growth
CC1=C(C(N)=O)C(c2ccc(C(C)C)cc2)n2nc(SCc3ccccc3F)nc2N1 (centres undefined),7%
COc1ccc(C(=O)NC2CCN(C(=O)N3CC4CC(C3)[C@H]3CCCC(=O)N3C4)CC2)c(OC)c1 (some centres undefined),-27%
Cc1cn2nc(C(=O)NCc3cc(F)cc(F)c3)cc2c(=O)[nH]1,10%
COc1ccccc1OCCNC(=O)CCC1CCN(C(=O)c2ccccc2F)CC1,i
Cc1cc(C)c(NC(=O)CN2C(=O)C3(SCC(=O)N3c3ccc(F)cc3)c3ccccc32)c(C)c1 (centres undefined),10µM*
O=C(NCc1ccncc1)C1Cn2cccc2C(=O)N1Cc1ccccc1 (centres undefined),i
COc1ccccc1NC(=O)CSc1nc(-c2ccc(C(C)(C)C)cc2)c(C#N)c(=O)[nH]1,10µM*
Cc1ccc(N(CC(=O)Nc2ccc(C)c(F)c2)S(=O)(=O)c2c(C)n[nH]c2C)cc1,8.9µM*
Cc1noc(C)c1-c1cc(-c2cnn(C)c2)cn2cncc12,-9%[44.1 µM]
Cc1ccc(S(=O)(=O)NCCc2nnc3ccc(SCc4ccccc4C)nn23)cc1,7.9µM*
CCCc1cc(CN(C)c2nc(CCN)nc3sc(C)c(C)c23)[nH]n1,10µM*
CCOC(=O)N1CCC(NC(=O)c2cnn(-c3ccccc3)c2C2CCN(C(=O)OC(C)(C)C)CC2)CC1,-20%
CCCCCC(=O)Nc1nc2c(s1)C[C@@H]1[C@](C)(CO)[C@H](O)CC[C@@]1(C)[C@@H]2CC(=O)Nc1cccc(O)c1,13µM*
COc1ccc(OC)c(NC(=O)Cn2cnc3sc(C)c(S(=O)(=O)N4CCN(c5ccccc5OC)CC4)c3c2=O)c1,11µM*
CCCN1CCC(N2C[C@@H](CO)[C@H](c3nc(COC)no3)C2)CC1,19%
Cc1noc2ccc(-c3ccccc3Oc3ccccc3)nc12,i
COCC(=O)N(C1CCOCC1)C1CCN(C(=O)Cc2ccc(OC)cc2)CC1,50%
NC1CCc2nn(CC(=O)N3CCc4ccccc43)c(=O)n2CC1 (centres undefined),20%
CN(Cc1ccc(F)cc1)c1ccc2ncc(Nc3ccc4c(c3)OCCO4)n2n1,5.6µM*
Cc1ccc(-c2nc(-c3nnn4c3COC(c3ccccc3Cl)C4)no2)cc1 (centres undefined),-9%
Cn1cnc([S+](=O)([O-])N2CCC(c3nnc4n3C(C(=O)O)CC4)CC2)c1 (centres undefined),24%
Cc1ccc(C(=O)N2CCCC3(CNc4ccccc4[S+](=O)([O-])N3)C2)cc1 (centres undefined),-11%
COCCN1CCOC[C@H]2CCN(C(=O)c3ccco3)C[C@H]21,i
O=C(c1cc(F)ccc1F)N1CCC2(CC1)NC(=O)N(Cc1ccccc1)C2=O,31%
COc1ccc(NC(=O)Cc2ccc(N(Cc3ccc(C)cc3)C(=O)c3ccco3)cc2)cc1,4.5µM*
SMILES,Pf Dd2 growth
OC1(c2csc(CN3CCN(c4ccccn4)CC3)n2)CCN(Cc2ccccc2)CC1,8.9µM*
COc1cc(OC)c(-c2c(-c3ccccc3)ncn2CCF)cc1OC,10µM*
Cc1ccc(NC(=O)c2nc(S(=O)(=O)Cc3ccc(F)cc3)ncc2Cl)cc1C,43%[5.79 µM]
COC(=O)[C@@H](C)NC(=O)[C@@H]1CN(C(=O)c2cccc(F)c2)CCN1C(=O)NC(C)C,32%[44.1 µM]
CN1CCC(N(C)C(=O)C2CCN(C(=O)N3CC4CC(C3)[C@H]3CCCC(=O)N3C4)CC2)CC1 (some centres undefined),-7%
Cc1cc2ncc(C(=O)NCC(F)F)cn2n1,4%[44.1 µM]
Cc1ccc(NC(=O)N2CCC3(CC2)SCC(=O)N3Cc2ccccc2)cc1,i
CC(C)[C@@H]1CN(C(=O)c2nc3ccccc3[nH]c2=O)C[C@H]1NS(C)(=O)=O,-6%
Cc1ccc(-c2onc(C)c2C)cc1S(=O)(=O)N1CCCCC1,41%
Cc1noc2c(NCCc3ccccn3)cc(-c3ccccn3)nc12,-10%[44.1 µM]
CN(C)[C@H]1CCCCN(C(=O)c2ccc(CSc3ccccn3)cc2)C1,i
c1ccc(-c2ccc(CNCc3cccs3)o2)cc1,i
COc1ccc(CNC(=O)C[C@@H]2CCNC[C@@H]2Cc2cc(-c3ccc(OC)cc3)on2)cc1,-2%
Cc1cnc(C(=O)NC2C[C@H]3CC[C@@H](C2)N3C(=O)COc2ccc(Cl)cc2C)cn1 (some centres undefined),i
Cc1ccc(C(=O)NCC(c2ccc3c(c2)OCO3)N2CCN(c3ccc(F)cc3)CC2)cc1 (centres undefined),13µM*
COCCNC(=O)CN1C(=O)NC(c2ccccc2OC)C2=C1COC2=O (centres undefined),-4%
CN(C)C(=O)c1ccc(OC2CCN(C(=O)c3ccc(F)c(F)c3)CC2)nc1,54%
Cc1noc([C@@H]2CN(C(=O)c3ccc4[nH]ccc4c3)C[C@H]2CO)n1,18%
CCOc1ccccc1C1C(C(N)=O)=C(C)Nc2nc(-c3ccccc3Cl)nn21 (centres undefined),-8%
